# Data from the supplement of paper PMC4466140.
# Biological target: AgAbp1
# Experiment: SPOT peptide array binding signal intensity (averaged, normalized) (arbitrary units (background-subtracted, floor 0; scale differs between SH3 domains)); higher = stronger binding of the SH3 domain to the peptide
# How it was run: (§1)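 GST-fused SH3 domains, from four yeast species, were produced in E. coli BL21(DE3) and captured on glutathione Sepharose. Membranes of cellulose carrying synthetic 15-mer peptides, in which cysteines had been replaced by serines, were exposed to each domain at 10 μg/ml overnight at 4°C in TBS-based blocking buffer. After anti-GST antibody, an HRP anti-mouse secondary and luminol, spots were imaged and quantified using Genespotter. Binding signal is normalized and background-subtracted spot intensity, averaged over replicates, in arbitrary units that differ between domains.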
row,Binder,SPOT peptide array binding signal intensity
1,SSSSSPPPLPTRRDH,≤ 0

# Biological target: AgBbc1
# Experiment: as above
# How it was run: as §1
row,Binder,SPOT peptide array binding signal intensity
1,SSSSSPPPLPTRRDH,364

# Biological target: AgBem1-D1
# Experiment: as above
# How it was run: as §1
row,Binder,SPOT peptide array binding signal intensity
1,SSSSSPPPLPTRRDH,2

# Biological target: AgBzz1-D1
# Experiment: as above
# How it was run: as §1
row,Binder,SPOT peptide array binding signal intensity
1,SSSSSPPPLPTRRDH,26

# Biological target: AgBzz1-D2
# Experiment: as above
# How it was run: as §1
row,Binder,SPOT peptide array binding signal intensity
1,SSSSSPPPLPTRRDH,19.5

# Biological target: AgCyk3
# Experiment: as above
# How it was run: as §1
row,Binder,SPOT peptide array binding signal intensity
1,SSSSSPPPLPTRRDH,1.5

# Biological target: AgFus1
# Experiment: as above
# How it was run: as §1
row,Binder,SPOT peptide array binding signal intensity
1,SSSSSPPPLPTRRDH,15.5

# Biological target: AgHof1
# Experiment: as above
# How it was run: as §1
row,Binder,SPOT peptide array binding signal intensity
1,SSSSSPPPLPTRRDH,59

# Biological target: AgHse1
# Experiment: as above
# How it was run: as §1
row,Binder,SPOT peptide array binding signal intensity
1,SSSSSPPPLPTRRDH,18.5

# Biological target: AgLsb1
# Experiment: as above
# How it was run: as §1
row,Binder,SPOT peptide array binding signal intensity
1,SSSSSPPPLPTRRDH,180

# Biological target: AgLsb4
# Experiment: as above
# How it was run: as §1
row,Binder,SPOT peptide array binding signal intensity
1,SSSSSPPPLPTRRDH,6800

# Biological target: AgMyo5
# Experiment: as above
# How it was run: as §1
row,Binder,SPOT peptide array binding signal intensity
1,SSSSSPPPLPTRRDH,586

# Biological target: AgNbp2
# Experiment: as above
# How it was run: as §1
row,Binder,SPOT peptide array binding signal intensity
1,SSSSSPPPLPTRRDH,16

# Biological target: AgRvs167
# Experiment: as above
# How it was run: as §1
row,Binder,SPOT peptide array binding signal intensity
1,SSSSSPPPLPTRRDH,627

# Biological target: AgSho1
# Experiment: as above
# How it was run: as §1
row,Binder,SPOT peptide array binding signal intensity
1,SSSSSPPPLPTRRDH,19

# Biological target: AgSla1-D1-D2
# Experiment: as above
# How it was run: as §1
row,Binder,SPOT peptide array binding signal intensity
1,SSSSSPPPLPTRRDH,≤ 0

# Biological target: AgSla1-D3
# Experiment: as above
# How it was run: as §1
row,Binder,SPOT peptide array binding signal intensity
1,SSSSSPPPLPTRRDH,≤ 0

# Biological target: CaAbp1-D1
# Experiment: as above
# How it was run: as §1
row,Binder,SPOT peptide array binding signal intensity
1,SSSSSPPPLPTRRDH,7.5

# Biological target: CaAbp1-D2
# Experiment: as above
# How it was run: as §1
row,Binder,SPOT peptide array binding signal intensity
1,SSSSSPPPLPTRRDH,≤ 0

# Biological target: CaBbc1
# Experiment: as above
# How it was run: as §1
row,Binder,SPOT peptide array binding signal intensity
1,SSSSSPPPLPTRRDH,378

# Biological target: CaBem1-D1
# Experiment: as above
# How it was run: as §1
row,Binder,SPOT peptide array binding signal intensity
1,SSSSSPPPLPTRRDH,4

# Biological target: CaBzz1-D1
# Experiment: as above
# How it was run: as §1
row,Binder,SPOT peptide array binding signal intensity
1,SSSSSPPPLPTRRDH,139

# Biological target: CaBzz1-D2
# Experiment: as above
# How it was run: as §1
row,Binder,SPOT peptide array binding signal intensity
1,SSSSSPPPLPTRRDH,≤ 0

# Biological target: CaCyk3
# Experiment: as above
# How it was run: as §1
row,Binder,SPOT peptide array binding signal intensity
1,SSSSSPPPLPTRRDH,2

# Biological target: CaFus1
# Experiment: as above
# How it was run: as §1
row,Binder,SPOT peptide array binding signal intensity
1,SSSSSPPPLPTRRDH,26

# Biological target: CaHof1
# Experiment: as above
# How it was run: as §1
row,Binder,SPOT peptide array binding signal intensity
1,SSSSSPPPLPTRRDH,24.5

# Biological target: CaHse1
# Experiment: as above
# How it was run: as §1
row,Binder,SPOT peptide array binding signal intensity
1,SSSSSPPPLPTRRDH,114

# Biological target: CaLsb1
# Experiment: as above
# How it was run: as §1
row,Binder,SPOT peptide array binding signal intensity
1,SSSSSPPPLPTRRDH,19.5

# Biological target: CaLsb4
# Experiment: as above
# How it was run: as §1
row,Binder,SPOT peptide array binding signal intensity
1,SSSSSPPPLPTRRDH,8630

# Biological target: CaMyo5
# Experiment: as above
# How it was run: as §1
row,Binder,SPOT peptide array binding signal intensity
1,SSSSSPPPLPTRRDH,6.5

# Biological target: CaNbp2
# Experiment: as above
# How it was run: as §1
row,Binder,SPOT peptide array binding signal intensity
1,SSSSSPPPLPTRRDH,24.5

# Biological target: CaRvs167
# Experiment: as above
# How it was run: as §1
row,Binder,SPOT peptide array binding signal intensity
1,SSSSSPPPLPTRRDH,1510

# Biological target: CaRvs167-3
# Experiment: as above
# How it was run: as §1
row,Binder,SPOT peptide array binding signal intensity
1,SSSSSPPPLPTRRDH,7.25

# Biological target: CaSho1
# Experiment: as above
# How it was run: as §1
row,Binder,SPOT peptide array binding signal intensity
1,SSSSSPPPLPTRRDH,6.5

# Biological target: CaSla1-D1-D2
# Experiment: as above
# How it was run: as §1
row,Binder,SPOT peptide array binding signal intensity
1,SSSSSPPPLPTRRDH,76

# Biological target: CaSla1-D3
# Experiment: as above
# How it was run: as §1
row,Binder,SPOT peptide array binding signal intensity
1,SSSSSPPPLPTRRDH,3.25

# Biological target: ScAbp1
# Experiment: as above
# How it was run: as §1
row,Binder,SPOT peptide array binding signal intensity
1,SSSSSPPPLPTRRDH,≤ 0

# Biological target: ScBbc1
# Experiment: as above
# How it was run: as §1
row,Binder,SPOT peptide array binding signal intensity
1,SSSSSPPPLPTRRDH,4

# Biological target: ScBem1-D1
# Experiment: as above
# How it was run: as §1
row,Binder,SPOT peptide array binding signal intensity
1,SSSSSPPPLPTRRDH,≤ 0

# Biological target: ScBzz1-D1
# Experiment: as above
# How it was run: as §1
row,Binder,SPOT peptide array binding signal intensity
1,SSSSSPPPLPTRRDH,≤ 0

# Biological target: ScBzz1-D2
# Experiment: as above
# How it was run: as §1
row,Binder,SPOT peptide array binding signal intensity
1,SSSSSPPPLPTRRDH,12

# Biological target: ScCyk3
# Experiment: as above
# How it was run: as §1
row,Binder,SPOT peptide array binding signal intensity
1,SSSSSPPPLPTRRDH,1

# Biological target: ScFus1
# Experiment: as above
# How it was run: as §1
row,Binder,SPOT peptide array binding signal intensity
1,SSSSSPPPLPTRRDH,20

# Biological target: ScHof1
# Experiment: as above
# How it was run: as §1
row,Binder,SPOT peptide array binding signal intensity
1,SSSSSPPPLPTRRDH,9.75

# Biological target: ScHse1
# Experiment: as above
# How it was run: as §1
row,Binder,SPOT peptide array binding signal intensity
1,SSSSSPPPLPTRRDH,15

# Biological target: ScLsb1
# Experiment: as above
# How it was run: as §1
row,Binder,SPOT peptide array binding signal intensity
1,SSSSSPPPLPTRRDH,1340

# Biological target: ScLsb2
# Experiment: as above
# How it was run: as §1
row,Binder,SPOT peptide array binding signal intensity
1,SSSSSPPPLPTRRDH,349

# Biological target: ScLsb3
# Experiment: as above
# How it was run: as §1
row,Binder,SPOT peptide array binding signal intensity
1,SSSSSPPPLPTRRDH,5910

# Biological target: ScLsb4
# Experiment: as above
# How it was run: as §1
row,Binder,SPOT peptide array binding signal intensity
1,SSSSSPPPLPTRRDH,7200

# Biological target: ScMyo3
# Experiment: as above
# How it was run: as §1
row,Binder,SPOT peptide array binding signal intensity
1,SSSSSPPPLPTRRDH,460

# Biological target: ScMyo5
# Experiment: as above
# How it was run: as §1
row,Binder,SPOT peptide array binding signal intensity
1,SSSSSPPPLPTRRDH,166

# Biological target: ScNbp2
# Experiment: as above
# How it was run: as §1
row,Binder,SPOT peptide array binding signal intensity
1,SSSSSPPPLPTRRDH,≤ 0

# Biological target: ScPex13
# Experiment: as above
# How it was run: as §1
row,Binder,SPOT peptide array binding signal intensity
1,SSSSSPPPLPTRRDH,1560

# Biological target: ScRvs167
# Experiment: as above
# How it was run: as §1
row,Binder,SPOT peptide array binding signal intensity
1,SSSSSPPPLPTRRDH,2180

# Biological target: ScSho1
# Experiment: as above
# How it was run: as §1
row,Binder,SPOT peptide array binding signal intensity
1,SSSSSPPPLPTRRDH,26.5

# Biological target: ScSla1-D1-D2
# Experiment: as above
# How it was run: as §1
row,Binder,SPOT peptide array binding signal intensity
1,SSSSSPPPLPTRRDH,51

# Biological target: ScSla1-D3
# Experiment: as above
# How it was run: as §1
row,Binder,SPOT peptide array binding signal intensity
1,SSSSSPPPLPTRRDH,10

# Biological target: SpAbp1-D1
# Experiment: as above
# How it was run: as §1
row,Binder,SPOT peptide array binding signal intensity
1,SSSSSPPPLPTRRDH,22.5

# Biological target: SpBbc1
# Experiment: as above
# How it was run: as §1
row,Binder,SPOT peptide array binding signal intensity
1,SSSSSPPPLPTRRDH,13

# Biological target: SpBzz1-D1
# Experiment: as above
# How it was run: as §1
row,Binder,SPOT peptide array binding signal intensity
1,SSSSSPPPLPTRRDH,406

# Biological target: SpBzz1-D2
# Experiment: as above
# How it was run: as §1
row,Binder,SPOT peptide array binding signal intensity
1,SSSSSPPPLPTRRDH,9.75

# Biological target: SpCyk3
# Experiment: as above
# How it was run: as §1
row,Binder,SPOT peptide array binding signal intensity
1,SSSSSPPPLPTRRDH,2

# Biological target: SpHof1
# Experiment: as above
# How it was run: as §1
row,Binder,SPOT peptide array binding signal intensity
1,SSSSSPPPLPTRRDH,8.75

# Biological target: SpHof1-2
# Experiment: as above
# How it was run: as §1
row,Binder,SPOT peptide array binding signal intensity
1,SSSSSPPPLPTRRDH,54.5

# Biological target: SpHof1-3
# Experiment: as above
# How it was run: as §1
row,Binder,SPOT peptide array binding signal intensity
1,SSSSSPPPLPTRRDH,8.75

# Biological target: SpHse1
# Experiment: as above
# How it was run: as §1
row,Binder,SPOT peptide array binding signal intensity
1,SSSSSPPPLPTRRDH,35

# Biological target: SpLsb1
# Experiment: as above
# How it was run: as §1
row,Binder,SPOT peptide array binding signal intensity
1,SSSSSPPPLPTRRDH,1530

# Biological target: SpLsb4
# Experiment: as above
# How it was run: as §1
row,Binder,SPOT peptide array binding signal intensity
1,SSSSSPPPLPTRRDH,6770

# Biological target: SpMyo1
# Experiment: as above
# How it was run: as §1
row,Binder,SPOT peptide array binding signal intensity
1,SSSSSPPPLPTRRDH,308

# Biological target: SpNbp2
# Experiment: as above
# How it was run: as §1
row,Binder,SPOT peptide array binding signal intensity
1,SSSSSPPPLPTRRDH,6

# Biological target: SpPex13
# Experiment: as above
# How it was run: as §1
row,Binder,SPOT peptide array binding signal intensity
1,SSSSSPPPLPTRRDH,6.5

# Biological target: SpRvs167
# Experiment: as above
# How it was run: as §1
row,Binder,SPOT peptide array binding signal intensity
1,SSSSSPPPLPTRRDH,2880

# Biological target: SpSla1-D1-D2
# Experiment: as above
# How it was run: as §1
row,Binder,SPOT peptide array binding signal intensity
1,SSSSSPPPLPTRRDH,11

# Biological target: SpSla1-D3
# Experiment: as above
# How it was run: as §1
row,Binder,SPOT peptide array binding signal intensity
1,SSSSSPPPLPTRRDH,9.5
